Screening results from PubChem BioAssay.
Sampled rows, rich in hits. Any-hit rate of the full collection: about 0.8%.
TRHR enhancer-1 = qHTS for Small Molecule Agonists and Allosteric Enhancers of Human TRH Receptor: Primary Screen for Enhancers; 360,000 compounds, 0.66% hits; TRHR cells, fluo-8 calcium fluorescence, EC20 TRH enhancement; enhancement, % at 2 µM; Thyrotropin-releasing hormone receptor (Homo sapiens), P34981; in the data active = enhancement above about 30%
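Enhancer read-out: after compound pinning and an initial kinetic agonist-mode read, an EC20 of TRH (10 nM final) was injected and fluo-8 calcium signal (Ex 480/Em 530) followed at 1 s/cycle for 100 cycles in TRHR-expressing cells.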
TRPML1 inh = qHTS for Inhibitors of the Human Mucolipin Transient Receptor Potential 1 (TRPML1); Mucolipin-1 (Homo sapiens), Q9GZU1; TRPML1-inducible cells, Ca2+ dye fluorescence, FDSS; stronger effect = lower value; inhibition of EC80 agonist-evoked calcium signal; activity change, negative = inhibition, % (concentration not given with the values); 390,000 compounds, 0.02% hits; in the data active = activity change below about -50%; inconclusive = between about -30% and that limit;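 also: stimulus is agonist 54-4 at its EC80 concentration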
Target sequence (Q9GZU1 whole entry, looked up): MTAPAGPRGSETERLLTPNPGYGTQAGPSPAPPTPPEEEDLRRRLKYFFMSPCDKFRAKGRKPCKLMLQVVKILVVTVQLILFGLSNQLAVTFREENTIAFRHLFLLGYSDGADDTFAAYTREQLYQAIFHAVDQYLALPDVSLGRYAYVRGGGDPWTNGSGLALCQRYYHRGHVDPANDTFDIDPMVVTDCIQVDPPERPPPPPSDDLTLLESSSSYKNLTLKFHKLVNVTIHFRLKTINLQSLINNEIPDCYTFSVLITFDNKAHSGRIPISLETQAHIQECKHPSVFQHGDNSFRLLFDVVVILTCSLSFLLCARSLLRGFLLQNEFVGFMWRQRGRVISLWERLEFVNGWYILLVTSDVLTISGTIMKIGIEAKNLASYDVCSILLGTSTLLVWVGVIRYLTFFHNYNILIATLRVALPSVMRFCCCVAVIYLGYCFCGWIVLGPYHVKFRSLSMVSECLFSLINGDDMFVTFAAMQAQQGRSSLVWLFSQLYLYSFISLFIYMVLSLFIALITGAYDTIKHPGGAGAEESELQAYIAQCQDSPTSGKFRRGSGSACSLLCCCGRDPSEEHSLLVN
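Tet-induced TRPML1-DL cells loaded with Ca8 no-wash calcium dye were read kinetically on FDSS. Compound addition was followed by EC80 agonist 54-4 (4 uM final); inhibition was read over 110 s.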
GRP78 ERSR act = qHTS for Inducers of the Endoplasmic Reticulum Stress Response (ERSR) in Human Glioma: qHTS. 420,000 compounds, 0.02% hits. AID 602332, 2012. U87-MG GRP78 promoter luciferase reporter, 16 h. Potency, µM, most hits filed as activators; also: series mostly up to about 76 µM; nearly all actives have a fitted effect of over 35% in size
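ERSR induction read as luciferase luminescence (Bright-Glo, 10 min at room temperature) in stably transfected human U87-MG glioma cells exposed to compounds for 16 h, using GRP78 as sensor.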
TRHR agonist-1 = qHTS for Small Molecule Agonists and Allosteric Enhancers of Human TRH Receptor: Primary Screen for Agonists. activation, % at 2 µM. Thyrotropin-releasing hormone receptor (Homo sapiens), P34981. TRHR cells, calcium flux fluo-8, FDSS agonist mode. AID 493084, 2011. 360,000 compounds, 0.18% hits; in the data active = activation above about 30%
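Read-out: compound-evoked intracellular calcium rise in TRHR cells, fluo-8 dye, kinetic FDSS fluorescence at 1 s/cycle following a 10-cycle baseline. Cells cultured overnight before dye loading (30 min–1.5 h, RT).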
TRPML1 agonist = qHTS for Agonists of the Human Mucolipin Transient Receptor Potential 1 (TRPML1) | Mucolipin-1 (Homo sapiens), Q9GZU1 | TRPML1-expressing cells, Ca2+ dye fluorescence, FDSS | activation, % (no concentration beside the values) | 410,000 compounds, 0.12% hits | AID 624414, 2012; in the data active = activation above about 50%; inconclusive = mostly about 30% to 49%
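Agonist activity was taken from a 110 s kinetic Ca2+ dye read on the FDSS after pinning compounds onto TRPML1-DL cells. The cells were seeded at 1,500/well with Tet inducer, incubated about 16 h, then dye-loaded at room temperature.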
TRHR enhancer-2 = qHTS for Small Molecule Agonists and Allosteric Enhancers of Human TRH Receptor: Confirmation Screen for Enhancers; shares compounds with TRHR enhancer-1; TRH receptor cell assay, enhancer confirmation qHTS; activity change, negative = inhibition, % at 46.1 µM; 970 tested, under 10 active;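 also: compound effect scored on response to added TRH at EC20 of 10 nM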
TRHR agonist-2 = qHTS for Small Molecule Agonists and Allosteric Enhancers of Human TRH Receptor: Confirmation Screen for Agonists. shares compounds with TRHR enhancer-1. TRHR-expressing cells, agonist activation read-out. Potency, µM (top dose mostly 46.1 µM), most hits filed as activators. 970 compounds, 8% hits. AID 493078, 2011; also: nearly all actives have a fitted effect of over 75% in size
Numbers stand for hits; - = inactive; ? = inconclusive; . = not tested or not shown. Unless noted, calls follow the shape of the dose curve; as a rule, active = well fitted curve in the direction sought with a large enough effect; inconclusive = small, poorly fitted or top-dose-only effect, or another doubt; inactive = no such curve, though single readings can be large; an effect the other way counts as inactive or inconclusive.

SMILES	TRHR enhancer-1	TRPML1 inh	GRP78 ERSR act	TRHR agonist-1	TRPML1 agonist	TRHR enhancer-2	TRHR agonist-2
CCCCOc1ccc(C(=O)NCC(=O)NCCOc2ccccc2OC)cc1	74.5	-	-	-	-	-	-
CC1CC(C)CN(C(=O)COC(=O)c2ccc(Cl)nc2)C1 (configuration not stated)	45	-	-	-	-	-	-
CC1CCN(CC(=O)N2c3ccccc3CC2C)CC1 (configuration not stated)	-	-	-	-	-	.	.
COc1cc(C#N)c(NC(=O)CN2CCC(C(N)=O)CC2)cc1OC	61	-	-	-	-	-	-
Cc1csc(NC(=O)CSc2nc(=O)[nH]c3c2CCCC3)n1	66	-	-	-	-	-	-
CC1(c2ccc(Cl)cc2)NC(=O)N(CC(=O)NCCC2=CCCCC2)C1=O (configuration not stated)	81	-	-	-	-	-	-
COc1ccc(N2C(=O)c3cccc4c(N(C)CCO)ccc(c34)C2=O)cc1	-	-	-	35	?	-	21µM
Cn1c(-c2ccc3ccccc3n2)nc2cnccc21	53.7	-	-	-	-	?	-
CC(NC(=O)c1cc(Br)cs1)C1CCCO1 (configuration not stated)	52	-	-	-	-	-	-
CCCCCCc1cc2cc(S(=O)(=O)c3ccc(Cl)cc3)c(=O)oc2cc1O	-	-	-	-	-	.	.
CC(C)C[C@H](NC(=O)OC(C)(C)C)C(=O)N/N=C/c1ccc2nccnc2c1	53	-	-	-	-	-	-
Cc1cc(C)nc(S[C@@H]2C[C@@H](C(=O)N3CCCN(C)CC3)N(Cc3cc(F)ccc3F)C2)n1	.	.	-	.	.	.	.
O=C(Cc1ccccc1)NCC(=O)N1CCCCC1	43	-	-	-	-	-	-
CCN1CCN(Cc2c(O)ccc3c2O/C(=C\C=C\c2ccccc2)C3=O)CC1	-	-	?	-	?	.	.
O=C(NCc1ccc(Cl)cc1)c1ccc(CNS(=O)(=O)c2ccc(F)cc2)cc1	-	-	-	-	-	.	.
COc1cnc(-c2ccccc2)nc1OC	-	-	-	-	-	.	.
COc1ccc2ccccc2c1CN1CCCC(n2cc(C(=O)N3CCCC3)nn2)C1 (configuration not stated)	.	.	-	.	.	.	.
COCCNC(=O)c1cc2c(=O)n3cccc(C)c3nc2n1C	41.2	-	-	-	-	?	-
O=C1c2ccccc2C(=O)N1Cc1nn2c(-c3ccc(Cl)cc3)nnc2s1	-	-	-	-	-	.	.
Cc1c(C2(O)C(=O)Nc3ccc(F)cc32)c(=O)n(-c2ccccc2)n1C (configuration not stated)	49.7	-	-	-	-	-	-
CC(C)c1c(C(=O)NCC(C)(C)N2CCOCC2)cnn1-c1nccc(-c2ccccc2F)n1	.	.	-	.	.	.	.
COc1ccc(C)cc1NC(=O)NCCC1=CCCCC1	43.4	-	-	-	-	-	-
O=C(Cc1ccccc1)N1CCN(C(=O)c2ccco2)CC1	-	-	-	-	-	.	.
CCCCOc1ccc(C(=O)NCC(=O)N2CC(C)OC(C)C2)cc1 (configuration not stated)	-	-	-	-	-	.	.
CCCS(=O)(=O)NCc1c(C)ncc2c1CCN(C(=O)c1ccc3[nH]c4c(c3c1)CCCC4)C2	.	.	-	.	.	.	.
SMILES	TRHR enhancer-1	TRPML1 inh	GRP78 ERSR act	TRHR agonist-1	TRPML1 agonist	TRHR enhancer-2	TRHR agonist-2
CCN1C(=O)/C(=C/C=C2/SCCN2C)SC1=S	-	-	-	-	-	.	.
NC(=O)c1ccc(F)cc1	59.2	-	-	-	-	-	-
C=CCc1cc(C=O)cc(OCC)c1OCc1ccc(Cl)cc1	45.2	-	-	-	-	-	-
Cc1cccc(C(=O)N/N=C/c2cc(Br)c(Br)o2)c1	54.2	-	-	-	-	-	-
Cc1ccc(S(=O)(=O)NCc2ccc(C(=O)NC3CCCCC3)cc2)cc1	77	-	?	-	-	-	-
COc1ccccc1N1C(=O)C2C(C(=O)c3ccccc3)=NN(c3ccccc3)C2C1=O (configuration not stated)	-	-	-	-	-	.	.
Cc1cn2c(N)c(C=C3C=C(Cl)C(=O)C(Cl)=C3)c(=O)nc2s1	-	-	-	-	?	-	9.2µM
O=C1CCCCN1CCC(=O)N1CCOc2ccc(C(O)C3CCCCC3)cc2C1 (configuration not stated)	.	.	-	.	.	.	.
O=C(NCc1ccccn1)c1cnn(-c2nccc(-c3cc4ccccc4o3)n2)c1C1CC1	.	.	-	.	.	.	.
COC(=O)c1cc(CNC(=O)c2cccc3ccccc23)cc(NC(=O)c2ccccc2OC)c1	.	.	-	.	.	.	.
CCCc1cc(C(=O)N2CCCC(C(=O)c3cccc4ccccc34)C2)n(C)n1 (configuration not stated)	46.5	-	-	-	-	-	-
O=C(CN1CCCC1)N1c2ccccc2Sc2ccc(Cl)cc21	47	-	-	-	-	-	-
COc1ccc(C)cc1NC(=O)CSc1nc(=O)[nH]c2c1CCCC2	-	-	-	-	-	.	.
CCC(=O)Nc1ccc2c(c1)C(=O)c1ccccc1C2=O	-	-	-	-	-	.	.
COc1ccc(/C=C2\SC(=O)N(CCCC(=O)Nc3ccc(C(=O)O)cc3)C2=O)cc1OC	-	-	-	-	-	.	.
CN(C)Cc1c(O)ccc2c1O/C(=C\C=C\c1ccccc1)C2=O	-	.	-	-	.	-	18.4µM
Cc1c(C(=O)NCC(C)(C)CN(C)C)cnn1-c1nccc(-c2ccccc2F)n1	.	.	-	.	.	.	.
CCCCCCc1cc2cc(C(=O)NCc3ccccc3)c(=N)oc2cc1O	-	-	-	-	-	.	.
COc1ccc(NC(=O)COC(=O)c2ccc(N3CCCC3=O)cc2)cc1OC	43	-	-	-	-	-	-
COc1ccccc1C1CN(Cc2cccn2-c2ncccn2)Cc2ccccc2O1 (configuration not stated)	.	.	-	.	.	.	.
O=C(O)Cc1nnc(-c2cc3ccccc3[nH]2)s1	-	.	.	-	.	.	.
O=C(O)CCC(=O)N1N=C(c2ccccc2)CC1c1ccc2nccnc2c1 (configuration not stated)	-	-	-	-	-	.	.
O=C(O)c1ccccc1Sc1ncnc2sc3c(c12)CCC3	43.3	-	-	-	-	-	-
